Rows were chosen to be rich in hits. Some 9.4% of all compounds tested hit in one or more screens of this group.
FLuc counter: qHTS profiling assay for firefly luciferase inhibitor/activator using purifed enzyme and Km concentrations of substrates (counterscreen for miR-21 project). Luciferin 4-monooxygenase (Photinus pyralis), P08659. purified FLuc, Km substrates, luminescence inhibition. Potency, µM (series often up to 57.5 µM), usual class: inhibitors. actives 6.9% (n = 360,000). AID 588342, 2011; also: nearly all actives have a fitted effect of over 55% in size
Target sequence (P08659 whole entry, looked up): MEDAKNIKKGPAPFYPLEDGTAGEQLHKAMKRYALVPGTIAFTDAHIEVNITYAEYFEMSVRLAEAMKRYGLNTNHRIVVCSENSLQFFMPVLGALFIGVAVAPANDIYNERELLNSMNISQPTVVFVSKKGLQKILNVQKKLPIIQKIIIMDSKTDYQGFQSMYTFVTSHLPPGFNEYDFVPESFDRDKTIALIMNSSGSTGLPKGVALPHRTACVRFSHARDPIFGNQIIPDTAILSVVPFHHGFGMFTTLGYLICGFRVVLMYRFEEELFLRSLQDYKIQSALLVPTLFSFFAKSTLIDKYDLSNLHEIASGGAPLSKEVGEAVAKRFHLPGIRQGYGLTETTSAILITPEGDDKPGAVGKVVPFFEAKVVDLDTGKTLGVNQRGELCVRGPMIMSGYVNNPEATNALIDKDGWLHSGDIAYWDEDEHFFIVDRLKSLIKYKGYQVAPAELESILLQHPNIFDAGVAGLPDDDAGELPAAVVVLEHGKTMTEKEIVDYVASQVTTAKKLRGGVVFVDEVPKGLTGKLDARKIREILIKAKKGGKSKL
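Purified P. pyralis luciferase (10nM final) with 10uM D-luciferin and 10uM ATP (Km levels) in 50mM Tris acetate pH 7.5, 10mM Mg acetate, 0.01% Tween-20, 0.05% BSA; qHTS 6-point titration, ~60 µM downward; luminescence read.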
ELG1 repair inh: qHTS screen for small molecules that inhibit ELG1-dependent DNA repair in human embryonic kidney (HEK293T) cells expressing luciferase-tagged ELG1 | HEK293T ELG1-luciferase reporter, luminescence, 16 h; DNA damage induced by 5-fluorouridine | Potency, µM (top dose mostly 46.1 µM), hits mostly inhibitors | actives 2.3% (n = 330,000); also: nearly all actives have a fitted effect of over 55% in size
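In this reporter screen, reduction of luminescence relative to DMSO vehicle indicated activity. Compounds and 5-fluorouridine were added together to 2,000 cells per well, incubated for 16 hr at 37 °C, then developed with ONE-Glo.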
NPC1 prom act: qHTS Assay for NPC1 Promoter Activators; AID 485313, 2010; Potency, µM (doses to about 9.22 µM), hits mostly activators; actives 2.4% (n = 320,000); Huh7 NPC1 promoter luciferase reporter, 24 h; also: nearly all actives have a fitted effect of over 60% in size
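Stable NPC1-promoter luciferase Huh7 line; cpd (DMSO) 24 h, 37 °C, 5% CO2; Amplite luciferase reagent 10 min RT; luminescence readout. qHTS format.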
Rab9 prom act: qHTS Assay for Rab9 Promoter Activators | Huh7 Rab9 promoter-luciferase reporter, luminescence, 24 h | Potency, µM (doses to about 9.22 µM), usual class: activators | actives 2.8% (n = 320,000) | AID 485297, 2010; also: nearly all actives have a fitted effect of over 60% in size
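Cells were plated at 1500 per well in reduced-serum medium with 10% FBS and left 2 h. Compound in DMSO was then added for 24 h at 37 °C. Reporter signal was read by luminescence after 10 min with luciferase detection reagent.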
SMN2 splice enh: qHTS Assay for Enhancers of SMN2 Splice Variant Expression; HEK293 SMN2-luciferase splicing reporter, luminescence, 30-36 h; Potency, µM (doses to about 46.1 µM), most hits filed as activators; actives 2.8% (n = 210,000); also: nearly all actives have a fitted effect of over 55% in size
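qHTS luciferase splicing reporter: luminescence rises when SMN2 exon 7 is included in transfected HEK293 cells. Compound exposure lasted 30-36 h at 37C, with 4.5 mM final sodium butyrate as control, followed by a ONE-Glo read.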
ELG1 genotox: qHTS screen for small molecules that induce genotoxicity in human embryonic kidney (HEK293T) cells expressing luciferase-tagged ELG1; HEK293T ELG1-luciferase reporter, luminescence, 16 h; Potency, µM (series often up to 46 µM), usual class: activators; actives 1.3% (n = 330,000); AID 504466, 2011; also: nearly all actives have a fitted effect of over 60% in size
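Step 1: seed 2,000 HEK293T ELG1-luciferase cells per well. Step 2: add compound or DMSO, incubate 16 hr at 37 °C. Step 3: ONE-Glo, 30 min at room temperature, read luminescence.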
Hits are given with their value; - = inactive; ? = inconclusive; . = no result given; [ ] = dose if it differs, or a comment. Calls follow the shape of the dose curve; as a rule, active = well fitted curve in the direction sought with a large enough effect; inconclusive = small, poorly fitted or top-dose-only effect, or another doubt; inactive = no such curve, though single readings can be large; an effect the other way counts as inactive or inconclusive.

SMILES	FLuc counter	ELG1 repair inh	NPC1 prom act	Rab9 prom act	SMN2 splice enh	ELG1 genotox
Cc1cc(C)cc(OCc2cc(=O)n3c4c(sc3n2)CCCC4)c1	-	.	.	.	-	.
COc1ccc(NC(=O)C#Cc2ccccc2)cc1	8.5µM	?	1.4µM	?	.	?
O=C(Nc1ccccc1F)C(=Cc1sc(N2CCOCC2)nc1-c1ccccc1)C(=O)Nc1ccccc1F	-	8.2µM	-	-	-	-
O=C(NCCc1ccccc1)c1ccc(CSc2nc3cccnc3n2Cc2ccccc2)cc1	-	.	.	.	.	.
CCC(Sc1nnc(-c2ccc(C)c(Cl)c2)n1CC)C(=O)Nc1nccs1 (configuration not stated)	-	?	-	-	-	-
CC(=O)Nc1nc(C)c(-c2csc(Nc3cccc(C(C)=O)c3)n2)s1	?	5.8µM	-	0.71µM	.	-
CCOC(=O)C1(Cc2ccccc2)CCCN(C2CCN(C(C)=O)CC2)C1 (configuration not stated)	-	-	-	-	.	-
Cc1cccc(N2CCN(C(=O)C3CCN(c4ncnc5c4nc4n5CCCCC4)CC3)CC2)c1C	?	?	-	-	.	-
COc1ccc(C(=O)Nc2nnc(SCc3cc(=O)n4cc(Cl)ccc4n3)s2)cc1	-	.	.	.	.	.
CCOC(=O)c1ccccc1NC(=O)c1cc2ccccc2o1	?	-	-	?	.	-
CCC(NC(=O)c1cc(COc2ccc(OC)cc2Cl)on1)c1ccncc1 (configuration not stated)	12µM	?	-	?	.	-
O=S(=O)(O)c1ccc(N=NNc2ccc(Br)cc2)cc1	9.53µM	-	-	-	.	-
CCN1CCN(C(=O)c2cc3c(s2)-c2ccccc2S(=O)(=O)C3)CC1	-	-	-	-	-	-
CCN(CC)CCOC(=O)c1ccc(NC(=O)c2cc3cccc(OC)c3oc2=O)cc1	-	.	.	.	.	.
C=CCN1c2ccccc2[C@]23C[C@@H](C(=O)OC)N(S(=O)(=O)c4ccc5c(c4)OCCN5C)C2=NC(C(=O)OC)=C(C(=O)OC)[C@H]13	.	.	.	.	-[9.22 µM]	.
S=c1nc(Cc2ccccc2)[nH]c2ccccc12	-	?	-	-	.	-
Cc1c(C(=O)OCC(=O)c2ccc3c(c2)OCCO3)oc2ccccc12	9.5µM	?	-	-	-	-
Nc1c(-c2cccs2)cnn1-c1nc(-c2ccc(F)cc2)cs1	7.6µM	?	?	?	-	-
O=C(Nc1cccc(NC(=O)c2cccc(F)c2)n1)c1cccc(F)c1	19µM	?	-	-	.	-
O=C(CCC(=O)c1ccc(Oc2ccccc2)cc1)Nc1cccc(Cl)c1	-	-	-	-	-	-
CCOC(=O)c1[nH]c2c(c1Cc1ccccc1)C(=O)CC(c1ccccc1)C2 (configuration not stated)	-	.	.	.	-	.
CC[C@H]1CN(C)[C@H]2Cc3c([nH]c4ccccc34)C(=O)C[C@H]1[C@H]2C(=O)OC	.	.	.	.	-[9.22 µM]	.
COCCN(C(=O)Cc1cccs1)c1nnc(-c2cccnc2)s1	-	-	-	-	-	-
Nc1ccc(S(=O)(=O)NCc2nccs2)cc1	.	.	.	.	-[9.22 µM]	.
N/C(=N\OC(=O)CCc1ccccc1)c1cccc(Br)c1	17µM	-	-	-	-	-
SMILES	FLuc counter	ELG1 repair inh	NPC1 prom act	Rab9 prom act	SMN2 splice enh	ELG1 genotox
CCOc1ccc(NC(=O)CN(C)C(=O)c2cc(-c3ccc(OC)cc3)nc3ccccc23)cc1OCC	13µM	9.2µM	-	-	.	-
CCc1ccc(-c2cc(C(=O)O)c3ccccc3n2)s1	0.536µM	?	2µM	1.41µM	.	-
Cc1nn(Cc2c(Cl)cccc2Cl)c(Cl)c1/C=N/NC(=O)c1cccnc1	9.5µM	?	-	?	-	-
COc1ccc(-c2nc3c(c4c2C[C@H](c2ccccc2)OC4)CN(S(=O)(=O)c2ccc(NC(C)=O)cc2)CC3)c(C)c1	.	.	.	.	-[9.22 µM]	.
COc1ccc(C(CC(=O)c2ccc(O)cc2)S(=O)(=O)c2ccc(C)cc2)cc1 (configuration not stated)	9.53µM	?	?	-	-	?
CC(=O)NN1C(=O)/C(=C/c2ccc(C(C)C)cc2)SC1=S	21µM	?	-	-	-	-
Cc1ccc(S(=O)(=O)N(C)C)cc1NC(=O)c1c(-c2c(F)cccc2Cl)noc1C	-	26µM	-	-	.	-
O=c1oc2c(CN3CCOCC3)c(O)ccc2c2c1CCCC2	-	-	-	-	-	-
Cc1cccc(C(=O)OCC(=O)Nc2ccc3c(c2)OCCO3)c1	19µM	?	-	-	.	-
CCc1ccc(Nc2n[n+](-c3ccccc3)c(-c3ccc(OCc4ccccc4)cc3)s2)cc1	?	13µM	-	-	.	-
Cc1cc(C=O)c(C)n1-c1cccc(C(=O)O)c1	-	-	-	-	.	-
C/C(=N\N=c1/sc2ccccc2n1C)c1ccc(N2CCOCC2)cc1	2.4µM	?	-	-	-	-
CCCC/C=C/C(NC(=O)c1ccco1)c1ccccc1 (configuration not stated)	.	.	.	.	-	.
CCC(=O)Nc1sc2c(c1C#N)CCC2	-	-	-	-	-	-
CC(=O)c1c(C)[nH]c(C(=O)OCC(=O)Nc2cc(S(=O)(=O)N3CCCC3)ccc2Cl)c1C	-	16µM	-	-	-	-
COc1ccc(C(=O)Nc2ccc3c(c2)OCCO3)cc1S(=O)(=O)N1CCOCC1	.	-	-	-	.	-
O=C(Nc1ccccc1)C(=O)c1cn(CC(=O)N2CCCCC2)c2ccccc12	13.5µM	?	-	-	-	-
COc1ccc(C)cc1NC(=O)CSc1nnc(-c2ccc(Br)cc2)o1	-	?	-	-	-	-
CCCCNC(=S)N(Cc1ccco1)Cc1cc2cc3c(cc2[nH]c1=O)OCCO3	-	14.6µM	-	-	-[1.84 µM]	-
Cc1ccc(CNC(=O)CCS(=O)(=O)c2cc3c4c(c2)CCN4C(=O)CC3)cc1	-	.	.	.	.	.
CC(=O)n1cc(/C=N/NC(=O)c2ccc(Cl)cc2)c2ccccc21	3.4µM	?	-	-	.	-
CCc1ccc(NC(=O)CSc2nc(CSc3ccc(C)cc3)cc(=O)[nH]2)cc1	19µM	-	-	-	.	-
C(=N\Nc1nc2ccccc2[nH]1)/c1ccncc1	?	?	?	?	-	?
Cc1nnc(Nc2ccc3c(c2)OCO3)c2ccccc12	15µM	?	?	?	-	?
CCC1=[N+](CC(=O)c2ccc(C)cc2)CCn2cccc21	-	?	-	4µM	?	?
SMILES	FLuc counter	ELG1 repair inh	NPC1 prom act	Rab9 prom act	SMN2 splice enh	ELG1 genotox
O=C(NCCc1cccc(Cl)c1)c1cccs1	15.1µM	?	2.24µM	1.78µM	15.8µM	?
COC(=O)CSc1nc2ccc(N)cc2s1	27µM	-	-	-	-	-
COCCCn1c(O)c(/C=C2\N=C(C#N)C(=Nc3ccc(C)cc3)O2)sc1=S	6.75µM	-	-	-	.	-
CN(C)CCN(C(=O)c1ccc(C(=O)c2ccccc2)cc1)c1nc2cc3c(cc2s1)OCCO3	-	?	-	-	.	?
CCN(CC)CCN(Cc1cc2cc(C)c(C)cc2[nH]c1=O)C(=S)NCc1ccco1	24µM	-	-	-	.	-
COc1ccc(OCCCCn2c(C3CC(=O)N(c4cccc(Cl)c4)C3)nc3ccccc32)cc1 (configuration not stated)	-	.	.	.	-	.
CC(C)Sc1nnc(NC(=O)c2ccco2)s1	17µM	?	?	?	.	?

High-throughput results as filed in PubChem.
